# Screen size: about 52,000 compounds; about 4,300 (8.3%) were called active. The sample holds actives, similar compounds and a random draw of the others, so the mix is not that of the screen. Cut-off read from the data, not from the text of the source: active = survival mostly below about 52% (no sharp cut-off); inactive = mostly above about 56%.
# System: DeltatarO mutant
# Assay: S. aureus survival, RN4220 and DeltatarO strains – OD600, teichoic acid synthesis inhibitors, primary screen (AID 463173)
# Conditions: S. aureus RN4220 wild type/DeltatarO growth, OD600, 18 h, hits give low values, screened at 18.75 µg/mL (by protocol)
row,Structure (SMILES),survival
1,COc1ccc(-c2cnc(NCc3ccc(C)cc3)n2C)cc1,121% (inactive)
2,CCc1ccc(NC(=O)[C@H](Cc2ccccc2)N2Cc3ccccc3C2=O)cc1,88% (inactive)
3,COc1cc(C2Nc3ccccc3-c3cc(C)nn32)ccc1O (configuration not stated),121% (inactive)
4,Cc1ccc(-c2cn3c(n2)sc2cc(C(=O)NCCCc4ccccc4)ccc23)cc1,72% (inactive)
5,O=C(NCCCN1CCCC1)c1ccccc1Cl,86% (inactive)
6,Cc1cccc(C)c1NS(=O)(=O)c1ccc2c(c1)[C@H]1C=CC[C@H]1[C@@H](c1ccc(Cl)cc1)N2,53% (inactive)
7,Cc1ccc(CNC(=O)c2oc3c(c2C)-c2nn(Cc4ccc(Cl)cc4)cc2CC3)cc1,57% (inactive)
8,CCS(=O)(=O)c1ncc(Cl)c(C(=O)Nc2c(C(=O)c3ccc(C)cc3)oc3ccccc23)n1,50% (active)
9,O=C(NCc1cccc(Cl)c1)c1ccc2c(Cl)c3c(nc2c1)CCCC3,48% (inactive)
10,Cc1ccc(-n2c(=O)c3ccc(C(=O)NCc4ccco4)cc3n(CC(=O)Nc3ccc(C)c(F)c3)c2=O)cc1,84% (inactive)
11,Cc1ccc(C)c(N2CCN(c3nc4ccccc4n4c(C)nnc34)CC2)c1,77% (inactive)
12,CCCS(=O)(=O)c1ncc(Cl)c(C(=O)N(Cc2ccccc2)Cc2ccco2)n1,40% (active)
13,CCc1cc2c(cc3c(=O)n(CCCC(=O)NCc4cccc(Cl)c4)ncn32)s1,67% (inactive)
14,COc1ccc(C2C=C(c3ccccc3)Nc3nc(NS(=O)(=O)c4ccccc4)nn32)cc1 (configuration not stated),25% (active)
15,CCn1cc2nc(SCc3cc(C)ccc3C)n(Cc3ccc(C)cc3)c(=O)c2n1,69% (inactive)
16,O=C(CSc1nc2cc3ccccc3cc2[nH]1)Nc1cccc(C(F)(F)F)c1,74% (inactive)
17,CCOC(=O)c1c(NC(=O)c2ccc(S(=O)(=O)N(CC)CC)cc2)sc2c1CCCCC2,72% (inactive)
18,CC(C)C(=O)OCc1cc(=O)n2nc(C3CC3)sc2n1,86% (inactive)
19,CCn1cc(C(=O)NCc2ccc(C)cc2)c(=O)c2cc(S(=O)(=O)N(C)C3CCCCC3)ccc21,75% (inactive)
20,CCn1nc(-c2ccccc2)c(-c2ccccc2)c(C(=O)Nc2ccc(S(N)(=O)=O)cc2)c1=O,66% (inactive)
21,Cc1ccc(NC(=O)C2CCCN2S(=O)(=O)c2cccc3nsnc23)c(C)c1 (configuration not stated),78% (inactive)

row,Structure (SMILES),survival
1,CCN(C(=O)CSc1nc2ccccc2n1CC(=O)Nc1ccccc1C)c1ccccc1,-5% (active)
2,Cc1ccc(NC(=O)CSc2nc3ccccc3c3nc(CCn4cncc4C)nn23)c(C)c1,75% (inactive)
3,Cc1nc2c(C(=O)NCCc3ccc(Cl)cc3)c[nH]n2c(=O)c1Cc1ccccc1F,-12% (active)
4,Cc1ccc(-c2nc(C)c(CCNS(=O)(=O)c3ccccc3F)s2)cc1,76% (inactive)
5,CCOc1ccc(NC(=O)c2c(NC(=O)c3ccccc3F)sc3c2CCC3)cc1,155% (inactive)
6,CC(=O)Nc1ccc(S(=O)(=O)NCCc2csc3nc(-c4ccc(Cl)cc4)nn23)cc1,70% (inactive)
7,CC(C)C(=O)c1cn(CC(=O)NCc2cccs2)c2ccccc12,88% (inactive)
8,Cc1cc(C)cc(-n2c(SCC(=O)N3CCCCC3)nc3c([nH]c4ccccc43)c2=O)c1,88% (inactive)
9,Cc1ccc(S(=O)(=O)c2nnn(CC(=O)Nc3ccccc3C)c2N)cc1C,91% (inactive)
10,Cc1ccc(NC(=O)Cn2cc(C(=O)C3CCCCC3)c3ccccc32)cc1,62% (inactive)
11,Cc1cc(=O)n(Cc2ccc(F)cc2Cl)c2c1c(C)nn2-c1ccccc1,96% (inactive)
12,COc1ccccc1N1CCN(C(=O)c2cc3c(s2)-c2ccccc2OC3)CC1,88% (inactive)
13,O=C(c1ccc2c(c1)N(Cc1ccccc1F)C(=O)c1ccccc1S2(=O)=O)N1CCCCCC1,73% (inactive)
14,CCc1nnc2n1N(C(C)=O)C(c1ccc(C(C)(C)C)cc1)=C(C(C)=O)S2,96% (inactive)
15,FC(F)(F)c1cccc(Nc2nc3nonc3nc2Nc2ccc(Cl)cc2)c1,-16% (active)
16,CCOC(=O)c1c(NC(=O)CCCOc2ccc(C(C)(C)C)cc2)sc2c1CCC2,9% (active)
17,CCOC(=O)c1ccc(NS(=O)(=O)c2ccc3c(c2)CCN3C(=O)CC)cc1,79% (inactive)
18,Cc1ccc(NC(=O)COCc2cc(-c3cccs3)on2)cc1Cl,57% (inactive)
19,CCn1cc(C(=O)N2CCN(c3ccc(C)cc3)C(C)C2)c(=O)c2cc(S(=O)(=O)N3CCCC3)ccc21 (configuration not stated),87% (inactive)
20,CCOc1ccccc1C(=O)N1CCN(CCc2ccccn2)CC1,67% (active)
21,Cc1coc2c(C)c3oc(=O)c(CC(=O)N4CCCCC4)c(C)c3cc12,79% (inactive)

row,Structure (SMILES),survival
1,C=C(C)c1cccc(C(C)(C)NC(=O)N(C)C2CCN(C)CC2)c1,82% (inactive)
2,NNc1nc2ccccc2c(=O)n1Cc1ccccc1,100% (inactive)
3,O=C(Cn1ccc2cc(S(=O)(=O)N3CCCCCC3)ccc21)NCCc1ccccc1Cl,88% (inactive)
4,CC(=O)Nc1ccc(NC(=O)c2c(C)nn(-c3ccccc3)c2-n2cccc2)cc1,84% (inactive)
5,CC(=O)c1cccc(NC(=O)c2cc3nc(-c4ccc(Br)cc4)cc(C(F)(F)F)n3n2)c1,49% (inactive)
6,COc1ccc(Oc2ncnc3c2oc2ccccc23)cc1,55% (inactive)
7,CCN(c1ccccc1)S(=O)(=O)c1ccc(NC(=O)c2cc(=O)c3ccccc3o2)cc1,63% (inactive)
8,CCN(CC)CCCNC(=O)CSc1c2c(nc3cc(Cl)ccc13)CCCC2,109% (inactive)
9,COC(=O)c1cnn(-c2ccc(C(=O)Nc3ccc(OC(F)(F)F)cc3)cc2)c1N,25% (active)
10,Cc1ccc(-c2nc(CCNC(=O)C(=O)Nc3ccc(C)c(C)c3)cs2)cc1,20% (active)
11,COc1ccc(OC)c(NS(=O)(=O)c2ccc(-n3cccn3)cc2)c1,95% (inactive)
12,COc1ccc(CNC(=O)CCc2nc3cccnc3n2Cc2ccccc2)cc1,120% (inactive)
13,CC(=O)Nc1ccc2nc3c(=O)[nH]c(=O)[nH]c3nc2c1,72% (inactive)
14,CCOC(=O)c1ccc(Nc2nc3ccccc3nc2NS(=O)(=O)c2ccc(Cl)cc2)cc1,37% (active)
15,Cc1cccn2c(=O)c3cc(C#N)c(=O)n(-c4nnc(SCc5ccc(Cl)cc5)s4)c3nc12,81% (inactive)
16,CCOC(=O)c1cccc(NC(=O)c2cc(S(=O)(=O)N3CCCCCC3)cn2C)c1,74% (inactive)
17,CC(=O)N1CCOc2cc(S(=O)(=O)NCc3ccccc3Cl)c(C)cc21,85% (inactive)
18,COc1cc(C2C(C(=O)c3ccco3)=C(O)C(=O)N2CCc2ccccc2)ccc1O (configuration not stated),86% (inactive)
19,COc1ccc(-c2noc(COc3ccc(Br)cc3C)n2)cc1OC,33% (active)
20,COC(=O)c1cc2oc(C)cc2n1Cc1ccc(Cl)cc1,73% (inactive)
